Structures are written as SMILES. Several values for one entry are separate records, joined by “and”; a condition that tells them apart may be missing. Equal values may be shown once. Records with an inconclusive call do not appear. The source holds several records for some structures; these can differ, active in one and inactive in another. Activity calls are given as the source filed them. Unless noted, calls follow the shape of the full dose curve.

We go through seven molecules from PubChem BioAssay (Tox21).

Experiment [1] in a line: Nuclear factor erythroid 2-related factor 2/antioxidant responsive element (Nrf2/ARE) small molecule agonists: qHTS cell viability counter screen in human keratinocytes (AID 1919968; active = well fitted curve in the direction sought with a large enough effect in the repeat runs; an effect the other way counts as inactive or inconclusive; also: nearly all actives have a fitted effect of over 55% in size; also: potency is read from the fitted curve at half-maximal effect). Put shortly:
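Seed 1,500 KeratinoSens cells per well, then incubate 5 h at 37 C/5% CO2. Add compounds in DMSO and incubate 23 h. Add CellTiter-Fluor, wait 1 h and read fluorescence.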

The nature of experiment [2]: Nuclear factor erythroid 2-related factor 2/antioxidant responsive element (Nrf2/ARE) small molecule agonists: luciferase reporter gene qHTS assay in human keratinocytes (AID 1919969). Also: nearly all actives have a fitted effect of over 35% in size. Also: potency is read from the fitted curve at half-maximal effect.
In experiment [3] the target is KiSS-1 receptor (Homo sapiens) (UniProt Q969F8). Kind of experiment: Human kisspeptin (KISS1R) small molecule agonists, calcium flux assay in KISS1R-HEK293 cells (AID 1920064; active = well fitted curve in the direction sought with a large enough effect in the repeat runs; an effect the other way counts as inactive or inconclusive). In a few lines: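 Cells plated and incubated 18 h; dye added, 1 h at 37 C; compounds in DMSO pinned in; signal read at 480/540 nm every second for 3 min. Each compound tested at 15 concentrations in triplicate.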
Chain of KiSS-1 receptor (Homo sapiens) (Q969F8 whole entry, looked up): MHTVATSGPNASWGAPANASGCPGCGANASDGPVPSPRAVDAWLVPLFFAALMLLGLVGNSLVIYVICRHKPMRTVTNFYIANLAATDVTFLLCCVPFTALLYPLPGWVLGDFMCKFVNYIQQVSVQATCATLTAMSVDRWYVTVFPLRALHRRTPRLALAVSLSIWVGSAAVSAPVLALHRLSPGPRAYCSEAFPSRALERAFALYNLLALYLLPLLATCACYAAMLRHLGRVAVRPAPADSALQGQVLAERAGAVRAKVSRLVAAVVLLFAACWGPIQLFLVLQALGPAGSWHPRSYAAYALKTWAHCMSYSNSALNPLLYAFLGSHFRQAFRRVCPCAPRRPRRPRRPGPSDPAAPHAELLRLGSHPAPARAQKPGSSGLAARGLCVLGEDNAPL

Experiment [4] in a line: p53 small molecule agonists, cell-based qHTS assay with human liver microsomes (AID 1963577).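 Also: p53 response element beta-lactamase reporter cells with liver microsomes plus NADPH.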 In a few lines:
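16 h, 37 C exposure of p53RE-bla cells to compounds with human liver microsomes and NADPH (0.5 mg/mL final each); detection via LiveBLAzer mixture, 2 h dark at room temperature.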

A short description of experiment [5]: p53 small molecule agonists, cell-based qHTS assay with rat liver microsomes (AID 1963578). Put shortly: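 With rat liver microsomes and NADPH present (0.5 mg/mL final each), p53RE-bla cells are treated with compound for 16 h at 37 C. LiveBLAzer detection mixture is then applied for 2 h at room temperature in the dark.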
A short description of experiment [6]: p53 small molecule agonists, cell-based qHTS assay with human liver microsomes: qHTS cell viability counter screen (AID 1963579). Also: nearly all actives have a fitted effect of over 45% in size. Also: potency is read from the fitted curve at half-maximal effect. In a few lines:
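In this multiplexed counter screen, the reporter plates were subsequently treated with CellTiter-Glo so that cell viability, reflected by luminescence, could be recorded for p53RE-bla cells dosed 16 h with compounds under microsomal activation (HLM and NADPH).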

Experiment [7] is described as follows: p53 small molecule agonists, cell-based qHTS assay with rat liver microsomes: qHTS cell viability counter screen (AID 1963580). Also: nearly all actives have a fitted effect of over 45% in size. Put shortly:
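p53RE-bla HCT-116 cells (4,000/well) rested 5 h at 37 C, then given Tox21 compounds in DMSO with rat liver microsomes (0.5 mg/mL final) plus NADPH (0.5 mg/mL final) for 16 h at 37 C. Viability read by CellTiter-Glo luminescence after 30 min at room temperature.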

A short description of experiment [8]: p53 small molecule agonists, cell-based qHTS assay: qHTS cell viability counter screen (AID 1963581). Also: nearly all actives have a fitted effect of over 45% in size. Also: potency is read from the fitted curve at half-maximal effect. In a few lines: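 Cells: HCT-116 with p53 response element-driven beta-lactamase. Treatment: 16 h, 37 C, compounds in DMSO. Read: CellTiter-Glo luminescence after 30 min RT.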
Experiment [9] can be described thus: p53 small molecule agonists, cell-based qHTS assay (AID 1963582; active = well fitted activation curve with a large enough effect in the signal ratio in the repeat runs, not every such curve was filed as active; the % refers to the signal ratio). In a few lines:
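Quantitative HTS in p53RE-bla cells: after a 5 h settling period, compounds delivered in DMSO were left on cells for 16 h at 37 C, and reporter induction was measured as fluorescence following 2 h substrate loading.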

The nature of experiment [10]: cAMP Responsive Elements (CRE) small molecule agonists, cell-based qHTS assay (AID 1963590). Put shortly: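 Agonist mode qHTS in CRE-bla HEK 293T cells: compounds dosed from DMSO for 3 h at 37 C/5% CO2, followed by LiveBLAzer B/G FRET substrate for 2 h at room temperature.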
Experiment [11] in a line: cAMP Responsive Elements (CRE) small molecule antagonists, cell-based qHTS assay (AID 1963591; active = well fitted inhibition curve with a large enough effect in the signal ratio in the repeat runs, not every such curve was filed as active; the % refers to the signal ratio). In a few lines:
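Antagonist mode: test compounds are co-incubated with the adenylyl cyclase activator NKH477 (0.25 uM final) on CRE-bla HEK293T cells for 3 h at 37 °C, followed by LiveBLAzer substrate loading.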

In experiment [12] the target is Beta-2 adrenergic receptor (Homo sapiens) (UniProt P07550). Kind of experiment: Adrenergic beta2 receptor (ADRB2) small molecule antagonists, cell-based qHTS assay (AID 1963592). Also: series mostly up to about 92 µM; nearly all actives have a fitted effect of over 50% in size. Put shortly:
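Cells (CHO, stable ADRB2 overexpression) incubated 18-20hr at 37C; compounds added from DMSO; agonist mix (1nM isoproterenol, 100uM IBMX, 25uM Ro-20-1724) added; 0.5hr RT; d2-cAMP and anti-cAMP-cryptate added; 1hr RT; 665/615 nm read.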

In experiment [13] the target is D(2) dopamine receptor (Homo sapiens) (UniProt P14416). Kind of experiment: Dopamine D2 receptor (DRD2) small molecule agonists, cell-based qHTS assay (AID 1963594). Also: nearly all actives have a fitted effect of over 35% in size. Put shortly: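 HEK293 cells stably expressing DRD2 were cultured 24 h at 37 C, then given Ro20-1724 (0.1 mM final) and compounds for 10 min at room temperature. NKH477 (200nM) was then added for 30 min. cAMP was read by HTRF.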
Chain of D(2) dopamine receptor (Homo sapiens) (P14416 whole entry, looked up): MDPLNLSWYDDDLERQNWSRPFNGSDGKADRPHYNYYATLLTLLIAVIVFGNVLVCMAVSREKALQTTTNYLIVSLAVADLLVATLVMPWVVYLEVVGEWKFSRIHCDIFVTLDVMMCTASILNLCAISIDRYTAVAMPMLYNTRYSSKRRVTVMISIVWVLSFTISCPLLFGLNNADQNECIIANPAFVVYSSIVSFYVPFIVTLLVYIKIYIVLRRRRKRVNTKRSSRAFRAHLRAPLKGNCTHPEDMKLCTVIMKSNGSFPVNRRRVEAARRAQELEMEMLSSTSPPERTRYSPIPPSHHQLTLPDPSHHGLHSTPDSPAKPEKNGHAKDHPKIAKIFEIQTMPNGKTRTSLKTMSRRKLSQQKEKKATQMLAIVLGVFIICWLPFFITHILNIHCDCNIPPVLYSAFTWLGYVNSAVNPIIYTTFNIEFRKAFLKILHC

Experiment [14] shares this target. Kind of experiment: Dopamine D2 receptor (DRD2) small molecule antagonists, cell-based qHTS assay (AID 1963595; active = well fitted inhibition curve with a large enough effect in the signal ratio in the repeat runs, with a control signal flat; the % refers to the signal ratio; also: potency is read from the fitted curve at half-maximal effect). In a few lines:
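Readout: HTRF cAMP, cAMP-d2 competing with cellular cAMP for anti-cAMP cryptate, read after 1 h. Cells: DRD2-HEK293. Conditions: 0.1 mM Ro20-1724, 12 nM quinpirole, 200 nM NKH477, 30 min RT.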

A short description of experiment [15]: G protein-coupled receptor (GPCR) small molecule agonists, calcium flux assay: HEK293 wild type cell line counter screen (AID 1920065). Put shortly: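 Counter-screen of the Tox21 10K library for non-specific calcium release: dye-loaded cells received compounds in DMSO and were monitored by kinetic fluorescence (480/540 nm, 3 min). Fifteen concentrations, run in triplicate.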

Experiment [16] concerns the target 5-hydroxytryptamine receptor 2A (Homo sapiens) (UniProt P28223). Kind of experiment: 5-hydroxytryptamine receptor 2A (HTR2A) small molecule antagonists, cell-based qHTS assay (AID 1963586). Also: nearly all actives have a fitted effect of over 45% in size. Also: potency is read from the fitted curve at half-maximal effect. In a few lines: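 Antagonist-mode intracellular calcium assay: DOI (4 nM) added after 5 min compound pre-incubation at room temperature to dye-loaded HTR2A-CHO cells. Fluorescence followed for 3 min, sampled every second.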

Experiment [17] shares this target. Kind of experiment: 5-hydroxytryptamine receptor 2A (HTR2A) small molecule agonists, cell-based qHTS assay (AID 1963587). Also: nearly all actives have a fitted effect of over 30% in size. Also: potency is read from the fitted curve at half-maximal effect. In a few lines: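 HTR2A-CHO cells, plated 18 h at 37 C/5% CO2, dye-loaded 1 h at 37 C; compounds in DMSO added by pin tool (agonist mode). Intracellular calcium flux read as kinetic fluorescence on FDSS over 2 min at 1 s intervals.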
Experiment [18] concerns the target Muscarinic acetylcholine receptor M1 (Homo sapiens) (UniProt P11229). Kind of experiment: Cholinergic receptor muscarinic 1 (CHRM1) small molecule antagonists, cell-based qHTS assay (AID 1963588). Also: nearly all actives have a fitted effect of over 40% in size. Also: potency is read from the fitted curve at half-maximal effect. Put shortly:
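CHRM1-CHO calcium-flux assay, antagonist mode. Cells were seeded 18 h, dye-loaded 1 h at 37 C and given compound for 5 min at RT, then acetylcholine was added at 50nM. FDSS fluorescence was read 3 min; 15 concentrations, three runs.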

Experiment [19] shares this target. Briefly: Cholinergic receptor muscarinic 1 (CHRM1) small molecule agonists, cell-based qHTS assay (AID 1963589). Also: nearly all actives have a fitted effect of over 35% in size. In a few lines: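 Agonist-mode qHTS in CHO cells stably carrying human muscarinic M1. Intracellular calcium is tracked by fluorescence every second after compound transfer; each compound runs at 15 concentrations in three independent runs.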
Experiment [20] addresses Beta-2 adrenergic receptor (Homo sapiens) (UniProt P07550). Kind of experiment: Adrenergic beta2 receptor (ADRB2) small molecule agonists, cell-based qHTS assay (AID 1963593).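 Also: CHO cells stably overexpressing human ADRB2.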 Put shortly: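 CHO cells stably over-expressing ADRB2 were plated overnight at 37C, then dosed with compounds plus a stimulation mix containing 100uM IBMX and 25uM Ro-20-1724 for 0.5hr at room temperature. cAMP was measured by HTRF competition, 1hr.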

Chain of Beta-2 adrenergic receptor (Homo sapiens) (P07550 whole entry, looked up): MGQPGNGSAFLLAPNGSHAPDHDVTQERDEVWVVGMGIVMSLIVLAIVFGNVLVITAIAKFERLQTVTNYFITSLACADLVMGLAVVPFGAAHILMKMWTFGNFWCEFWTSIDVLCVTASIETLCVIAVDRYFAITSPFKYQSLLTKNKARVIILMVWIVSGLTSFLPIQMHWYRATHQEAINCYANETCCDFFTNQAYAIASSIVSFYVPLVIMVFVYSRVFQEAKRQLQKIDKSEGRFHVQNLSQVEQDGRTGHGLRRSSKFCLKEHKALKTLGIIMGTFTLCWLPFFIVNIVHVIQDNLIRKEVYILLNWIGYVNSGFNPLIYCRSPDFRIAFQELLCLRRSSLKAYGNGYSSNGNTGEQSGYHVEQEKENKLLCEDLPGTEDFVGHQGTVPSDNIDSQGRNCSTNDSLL
Chain of 5-hydroxytryptamine receptor 2A (Homo sapiens) (P28223 whole entry, looked up): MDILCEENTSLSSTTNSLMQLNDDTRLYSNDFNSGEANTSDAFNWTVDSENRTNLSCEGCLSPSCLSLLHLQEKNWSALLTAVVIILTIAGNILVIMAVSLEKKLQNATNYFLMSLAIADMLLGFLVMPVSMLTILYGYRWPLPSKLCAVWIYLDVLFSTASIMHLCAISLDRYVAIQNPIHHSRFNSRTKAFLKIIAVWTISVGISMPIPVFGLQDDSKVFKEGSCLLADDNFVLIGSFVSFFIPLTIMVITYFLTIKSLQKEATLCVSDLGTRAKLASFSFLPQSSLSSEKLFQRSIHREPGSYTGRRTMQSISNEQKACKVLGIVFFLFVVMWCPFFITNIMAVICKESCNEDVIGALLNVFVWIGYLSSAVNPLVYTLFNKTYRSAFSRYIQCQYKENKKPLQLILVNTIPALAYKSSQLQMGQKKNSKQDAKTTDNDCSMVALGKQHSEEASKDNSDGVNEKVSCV
Chain of Muscarinic acetylcholine receptor M1 (Homo sapiens) (P11229 whole entry, looked up): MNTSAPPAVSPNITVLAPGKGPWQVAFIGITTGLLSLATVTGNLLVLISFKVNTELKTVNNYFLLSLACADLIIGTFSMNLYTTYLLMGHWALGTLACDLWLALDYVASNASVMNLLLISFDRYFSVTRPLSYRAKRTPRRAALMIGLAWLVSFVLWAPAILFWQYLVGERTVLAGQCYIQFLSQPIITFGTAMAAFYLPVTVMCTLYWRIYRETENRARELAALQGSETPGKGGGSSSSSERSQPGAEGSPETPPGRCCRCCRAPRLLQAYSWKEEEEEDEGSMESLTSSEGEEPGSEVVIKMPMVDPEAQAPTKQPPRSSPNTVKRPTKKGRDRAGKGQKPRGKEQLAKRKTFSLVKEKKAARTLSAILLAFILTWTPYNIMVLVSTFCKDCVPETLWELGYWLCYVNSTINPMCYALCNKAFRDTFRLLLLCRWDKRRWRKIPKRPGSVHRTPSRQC

For the molecule `O=C1CCC(N2C(=O)c3ccccc3C2=O)C(=O)N1` (stereo not drawn), the Potency result in experiment [1], in experiment [2], in experiment [3], in [4], in [5] and in experiment [6] was “inactive” throughout. In addition, the Potency result in experiment [7], in experiment [8], in experiment [9], in experiment [10], in experiment [11] and in [12] was “inactive” each time. Besides, the Potency result in [13] and in [14] was “inactive” throughout.

Consider `O=c1cc[nH]c(=O)[nH]1`, for which the Potency entry in experiment [1], in [3], in experiment [15], in experiment [4], in experiment [5] and in experiment [6] was “inactive” throughout. The Potency result in experiment [7], in [8], in experiment [9], in experiment [16], in [17] and in experiment [18] was “inactive” each time. Further, the Potency entry in [10], in experiment [11], in experiment [12], in experiment [13] and in [14] was “inactive” in each case.

As for `CC1=CC2C3CC(C=C3C)C2C1` (stereo not drawn), the Potency result in experiment [1], in experiment [2], in [3], in experiment [15], in [6] and in experiment [7] was “inactive” in each case. The Potency result in experiment [8], in experiment [16], in [17], in experiment [18], in [19] and in [10] was “inactive” throughout. The Potency entry in experiment [11], in experiment [12], in [13] and in experiment [14] was “inactive” in each case.

Take `COC(=O)C1CCC(C(=O)OC)CC1` (stereo not drawn): the Potency entry in experiment [1], in experiment [2], in [3], in experiment [15], in [5] and in experiment [6] was “inactive” throughout. Besides, the Potency result in experiment [8], in experiment [9], in [16], in experiment [17], in experiment [18] and in experiment [19] was “inactive” in each case. The Potency result in experiment [10], in experiment [11], in [12], in [13] and in experiment [14] was “inactive” in each case.

As for `COc1ccc(Nc2ccccc2)c(C)c1`, the Potency entry in experiment [1], in [3], in experiment [15], in [4], in experiment [5] and in [6] was “inactive” in each case. For the same molecule, the Potency entry in experiment [7], in experiment [8], in [9], in [18], in experiment [19] and in experiment [10] was “inactive” in each case. Further, the Potency entry in [11], in experiment [20], in [13] and in experiment [14] was “inactive” throughout. In addition, in experiment [16], the Potency result is “inactive and 21.1 µM (active)”.

Take `O=C(O)CS`: the Potency entry in [1], in [3], in [15], in experiment [6], in [8] and in experiment [17] was “inactive” throughout. The Potency entry in experiment [19], in experiment [10], in [11], in experiment [12], in experiment [20] and in experiment [14] was “inactive” in each case. The Potency entry in experiment [2] was “inactive and 61.6 µM (active)”.

`CCCCCCCCCCCC[N+](C)(C)Cc1ccccc1`: the Potency in experiment [1] is 23.9 µM (active) and 29.7 µM (active) and 11.9 µM (active); in experiment [6], 44.9 µM (active) and 49.7 µM (active) and 19.9 µM (active); in [8], 49.7 µM (active) and 22.3 µM (active); in [16] it was 1.3 µM (active) and inactive and 16.3 µM (active); in [17], 48 µM (active); in [18] it was 1.02 µM (active) and 650 nM (active). In addition, the Potency entry in [14] is “inactive and 59.2 µM (active) and 29.8 µM (active)”. Further, the Potency entry in [2], in [3], in [15], in experiment [7], in experiment [19] and in experiment [12] was “inactive” each time. For the same molecule, in [13], the Potency result was “inactive”.
